Compounds with a hit are over-represented: about 7.3% of the library has one in this group of screens.
Rab9 prom act: activators of Rab9 promoter; Huh7 Rab9 promoter-luciferase reporter, luminescence, 24 h; AID 485297; 2.8% of 320,000 active; Potency, µM (titrated, usually from 9.22 µM), most hits filed as activators; further: nearly all actives have a fitted effect of over 60% in size
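Luminescence from Amplite-detected luciferase (10 minutes, ambient) reports Rab9 promoter activation. Before that, stable Rab9-luciferase Huh7 cells (1500/well, reduced-serum OP-MEM I plus 10% FBS) were exposed to compound for 24 hours at 37C.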
SMN2 splice up: SMN2 splice variant enhancement | HEK293 SMN2-luciferase splicing reporter, luminescence, 30-36 h | Potency, µM (doses to about 46.1 µM), usual class: activators | 2.8% of 210,000 active | AID 1458; further: nearly all actives have a fitted effect of over 55% in size
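HEK293 cells carry an SMN2 minigene-luciferase reporter in which exon 7 inclusion puts luciferase in frame. Cells were seeded at 2000 cells/well, attached for 10-12 hours, then exposed to compounds for 30-36 hours at 37C before ONE-Glo luminescence.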
ELG1 genotox: induces genotoxicity in HEK293T cells with luciferase-tagged ELG1; HEK293T ELG1-luciferase reporter, luminescence, 16 h; Potency, µM (doses to about 46 µM), usual class: activators; AID 504466; 1.3% of 330,000 active; further: nearly all actives have a fitted effect of over 60% in size
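16 hr compound incubation (37 °C, 5% CO2) of HEK293T cells carrying luciferase-tagged ELG1; luciferase then measured by ONE-Glo luminescence after 30 min at RT.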
FLuc modulator: firefly luciferase modulation, counter-screen for miR-21 project; P08659; purified FLuc, Km substrates, luminescence inhibition; Potency, µM (doses to about 57.5 µM), actives largely listed as inhibitors; 6.9% of 360,000 active; further: nearly all actives have a fitted effect of over 55% in size
Target sequence (P08659 whole entry, looked up): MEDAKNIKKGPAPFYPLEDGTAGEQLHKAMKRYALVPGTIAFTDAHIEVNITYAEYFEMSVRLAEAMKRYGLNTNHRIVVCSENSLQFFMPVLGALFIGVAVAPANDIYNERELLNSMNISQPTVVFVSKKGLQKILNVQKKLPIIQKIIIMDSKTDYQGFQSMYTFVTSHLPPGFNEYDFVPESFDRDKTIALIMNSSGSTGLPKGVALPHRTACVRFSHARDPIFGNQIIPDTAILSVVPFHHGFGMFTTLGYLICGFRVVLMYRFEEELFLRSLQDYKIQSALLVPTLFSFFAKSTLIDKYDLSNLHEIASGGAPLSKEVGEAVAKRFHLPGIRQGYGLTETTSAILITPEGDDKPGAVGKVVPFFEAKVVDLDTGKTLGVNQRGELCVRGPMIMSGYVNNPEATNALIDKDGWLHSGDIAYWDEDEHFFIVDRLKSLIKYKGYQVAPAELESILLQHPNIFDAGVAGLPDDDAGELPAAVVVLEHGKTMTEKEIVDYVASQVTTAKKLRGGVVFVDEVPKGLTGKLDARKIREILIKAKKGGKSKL
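Purified P. pyralis luciferase (10nM final) with 10uM D-luciferin and 10uM ATP (Km levels) in 50mM Tris acetate pH 7.5, 10mM Mg acetate, 0.01% Tween-20, 0.05% BSA; qHTS 6-point titration, ~60 µM downward; luminescence read.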
NPC1 promoter act: activators of NPC1 promoter; AID 485313; 2.4% of 320,000 active; Potency, µM (doses to about 9.22 µM), usual class: activators; Huh7 NPC1 promoter luciferase reporter, 24 h; further: nearly all actives have a fitted effect of over 60% in size
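In 1536-well qHTS, Huh7 cells harboring an NPC1 promoter–luciferase construct received compound for 24 h; activation was quantified by luminescence following luciferase reagent addition.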
KinaseGlo FLuc: blocks Kinase-Glo luciferase, a counter-screen artifact | Kinase-Glo luciferase, ATP luminescence, 8 min | Potency, µM (titrated, usually from 38.3 µM), usual class: inhibitors | 0.28% of 200,000 active | AID 1379; further: nearly all actives have a fitted effect of over 60% in size
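Recombinant Kinase-Glo luciferase, 10 uM ATP (linear range), luciferin; imidazole pH 7.2 / KCl / MgCl2 / Tween / BSA buffer; 8 min RT; luminescence.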
Large screens that a line does not name were inactive. The call rests on the fitted dose curve; in most records, active means well fitted curve in the direction sought with a large enough effect; inconclusive means small, poorly fitted or top-dose-only effect, or another doubt; inactive means no such curve, though single readings can be large; an effect the other way counts as inactive or inconclusive.

O=C(N/N=C/c1ccc2c(c1)OCO2)c1ccc2c(c1)OCCO2	Rab9 prom act inconclusive, SMN2 splice up 11.2µM, ELG1 genotox inconclusive, FLuc modulator 1.9µM, NPC1 promoter act inconclusive
Cc1ccc(/C=C/C(=O)c2c(C)nc3ccccn23)cc1	Rab9 prom act 1.4µM, SMN2 splice up inconclusive, FLuc modulator 1.1µM, NPC1 promoter act inconclusive
CN(C)c1ccc(/C=C2\CCC/C(=C\c3ccccc3)C2=O)cc1	ELG1 genotox inconclusive, FLuc modulator 12µM
Cc1nn(-c2ccccn2)c2nc(-c3cccs3)cc(C(=O)NCc3ccco3)c12	FLuc modulator 6.7µM (no result: SMN2 splice up)
Cc1ccc(-c2nnc(-c3ccccc3)o2)cc1	Rab9 prom act 1.41µM, SMN2 splice up 2.82µM, ELG1 genotox inconclusive, FLuc modulator 2.69µM, NPC1 promoter act 3.16µM
O=C1/C(=C/c2ccccc2)CCCc2ccccc21	ELG1 genotox inconclusive, FLuc modulator 11µM
COc1cccc(NC(=O)C2CCCN(c3nnc(-n4c(C)ccc4C)s3)C2)c1 (configuration not stated)	none (no result: Rab9 prom act, ELG1 genotox, NPC1 promoter act, KinaseGlo FLuc)
COc1ccccc1-c1nnc(SCC(=O)O)n1-c1ccccc1	FLuc modulator inconclusive
Nc1ccc2c(c1)C(=O)N(c1cccc3ccccc13)C2=O	none (no result: SMN2 splice up, KinaseGlo FLuc)
CCc1nc(NC(C)(C)C)c2cnn(-c3ccccc3)c2n1	Rab9 prom act inconclusive, ELG1 genotox inconclusive, FLuc modulator 19µM, NPC1 promoter act inconclusive (no result: SMN2 splice up, KinaseGlo FLuc)
COc1ccccc1CNC(=O)Cn1cc2c(n1)-c1c(oc(C(=O)N3CCOCC3)c1C)CC2	none (no result: Rab9 prom act, SMN2 splice up, ELG1 genotox, NPC1 promoter act, KinaseGlo FLuc)
O=c1cc(-c2ccccc2)oc2cccc(O)c12	SMN2 splice up inconclusive (no result: Rab9 prom act, ELG1 genotox, FLuc modulator, NPC1 promoter act)
Nc1nc(-c2ccc(F)cc2)cs1	Rab9 prom act inconclusive, ELG1 genotox inconclusive, FLuc modulator inconclusive
Cc1ccc2occ(CC(=O)N(Cc3ccccc3Cl)C3CCS(=O)(=O)C3)c2c1 (configuration not stated)	none (no result: Rab9 prom act, ELG1 genotox, NPC1 promoter act, KinaseGlo FLuc)
COc1ccc(/C=C/C(=O)c2ccc(O)cc2O)cc1OC	none (no result: Rab9 prom act, ELG1 genotox, FLuc modulator, NPC1 promoter act)
O=C(Nc1ccc(CN2CCS(=O)(=O)CC2)cc1)c1ccccc1	none (no result: SMN2 splice up, KinaseGlo FLuc)
Cc1ccc(NC(=O)C(NCc2ccccn2)c2ccccc2)cc1 (configuration not stated)	FLuc modulator 16.9µM
Cc1ccc(NC(=O)c2cccc3ccccc23)cc1	Rab9 prom act inconclusive, FLuc modulator 15µM, NPC1 promoter act inconclusive (no result: SMN2 splice up, KinaseGlo FLuc)
O=C(CCCC(=O)OCC(=O)c1ccc(F)cc1)Nc1cc(C(F)(F)F)ccc1Cl	FLuc modulator 12µM
N/C(=N\OC(=O)c1cc(-c2ccccc2)nc2ccccc12)c1cccnc1	FLuc modulator inconclusive
COc1ccc(S(=O)(=O)N/N=C(/C)c2ccncc2)cc1	none (no result: SMN2 splice up, KinaseGlo FLuc)
CCCCNc1ncnc2c1cnn2-c1ccccc1	Rab9 prom act inconclusive, SMN2 splice up 3.5µM, ELG1 genotox inconclusive, FLuc modulator 5.4µM, NPC1 promoter act inconclusive
O=C(CCc1ccccc1)Nc1ccccc1F	Rab9 prom act 2.82µM, SMN2 splice up 15.8µM, ELG1 genotox inconclusive, FLuc modulator 12µM, NPC1 promoter act inconclusive
O=C(N/N=C/c1cccc(F)c1)c1c(O)c2c([nH]c1=O)CCCC2	Rab9 prom act 2µM, SMN2 splice up 12.6µM, ELG1 genotox inconclusive, FLuc modulator inconclusive, NPC1 promoter act 1.58µM
N/C(=N\OC(=O)c1ccc(Cl)c(Cl)c1)c1cccnc1	FLuc modulator 8.49µM
NC(=S)N/N=C\c1c[nH]c2ccccc12	none (no result: Rab9 prom act, ELG1 genotox, FLuc modulator, NPC1 promoter act)
CCOc1c(Br)cc(C2C=C(C(=O)O)Nc3ncnn32)cc1OC (configuration not stated)	none (no result: Rab9 prom act, ELG1 genotox, NPC1 promoter act, KinaseGlo FLuc)
COc1ccc2cc3cc(C(=O)NC(C)C)oc3nc2c1	Rab9 prom act 2µM, ELG1 genotox inconclusive, FLuc modulator 17µM, NPC1 promoter act inconclusive (no result: SMN2 splice up)
CN(C)S(=O)(=O)c1cccc(NC(=O)COC(=O)c2cc3ccccc3oc2=O)c1	Rab9 prom act 3.2µM, ELG1 genotox 9.2µM, FLuc modulator 13µM, NPC1 promoter act 3.5µM (no result: SMN2 splice up, KinaseGlo FLuc)
Cc1ccc(C(=O)/C=C/NNC(=O)c2ccccc2O)cc1	FLuc modulator 27µM (no result: SMN2 splice up, KinaseGlo FLuc)
Cc1cc(C)cc(OCc2cc(=O)n3cc(C)sc3n2)c1	none (no result: Rab9 prom act, ELG1 genotox, NPC1 promoter act, KinaseGlo FLuc)
CCCCNc1nc(C)nc2c1nc(-c1ccccc1)n2CCN1CCCCC1	none (no result: Rab9 prom act, ELG1 genotox, FLuc modulator, NPC1 promoter act)
COc1ccc(C(=O)NCc2cn3ccsc3n2)cc1OC	none
CC(=O)NS(=O)(=O)c1ccc(NC(=O)/C=C/c2cn(-c3ccccc3)nc2-c2ccccc2)cc1	FLuc modulator 9.53µM
O=C(O)c1ccc(/C=N/NC(=O)c2cc3c(ccc4ccccc43)o2)cc1	FLuc modulator 6µM (no result: SMN2 splice up, KinaseGlo FLuc)
COc1ccccc1C(=O)NCCc1nc2ccccc2n1C	none
Cc1ccc2nc(-c3ccc(NC(=O)CN4C(=O)c5ccccc5C4=O)cc3)sc2c1	Rab9 prom act 4µM, SMN2 splice up 2.8µM, ELG1 genotox 9.2µM, FLuc modulator 2.7µM, NPC1 promoter act inconclusive
O=C(CNC(=O)c1ccc2c(c1)OCCO2)N/N=C/c1ccc(O)cc1O	none
COc1cccc(C(=O)Nc2nc(-c3nnn(-c4cccc(Cl)c4C)c3C)ns2)c1	FLuc modulator 12µM (no result: Rab9 prom act, SMN2 splice up, ELG1 genotox, NPC1 promoter act, KinaseGlo FLuc)
CC1(C)N=C(N)N=C(N)N1c1cccc(OCc2cccc([N+](=O)[O-])c2)c1	none (no result: Rab9 prom act, ELG1 genotox, FLuc modulator, NPC1 promoter act)
Cc1ccc(-n2c(-c3cnccn3)n[nH]c2=S)c(Br)c1	none (no result: SMN2 splice up)
